Data: the supplement of paper PMC10849652
About 8,800 targets were measured; listed, in parts, are those with a hit and a random draw of the rest. About 0.5% of all pairs of compound and target were hits.

Columns and labels:
Test in all cases: log2 fold change, soluble protein after heating vs DMSO (PISA); higher = thermal stabilisation; K562 lysate, 10 uM; active = over 0.2 and 3.5 SD of the protein, either way, in both replicates (recomputed)
nilotinib = compound: Cc1cn(-c2cc(NC(=O)c3ccc(C)c(Nc4nccc(-c5cccnc5)n4)c3)cc(C(F)(F)F)c2)cn1 [nilotinib]
How it was run: (§1)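 Quantification was by TMTpro 16plex LC-MS/MS with equalised channel sums, applied to the supernatant after 21,000xg for 90 min. Samples were crude K562 extract at 1 mg/mL protein in PBS pH 7.4 with 1 mM MgCl2, treated with 10 μM compound for 30 min, heated for 3 min across 48°C-58°C, pooled and brought to 0.5% NP-40 at 4°C. Values are log-two fold changes in thermal stability relative to solvent controls, from duplicates.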

[1] = compound: Cc1nc(Nc2n[nH]c3c2CN(C(=O)N[C@H](CN(C)C)c2ccccc2)C3(C)C)c2sccc2n1
How it was run: as §1

dasatinib = compound: Cc1nc(Nc2ncc(C(=O)Nc3c(C)cccc3Cl)s2)cc(N2CCN(CCO)CC2)n1 [dasatinib]
How it was run: as §1

[2] = compound: Cc1ncc(-c2ccnc(Nc3ccc(S(C)(=O)=O)cc3)n2)n1C(C)C
How it was run: as §1

[3] = compound: Cn1cc(-c2ccc3c(c2)CCN3C(=O)Cc2cccc(C(F)(F)F)c2)c2c(N)ncnc21
How it was run: as §1

quisinostat = compound: Cn1cc(CNCC2CCN(c3ncc(C(=O)NO)cn3)CC2)c2ccccc21 [quisinostat]
How it was run: as §1

tipifarnib = compound: Cn1cncc1[C@@](N)(c1ccc(Cl)cc1)c1ccc2c(c1)c(-c1cccc(Cl)c1)cc(=O)n2C [tipifarnib]
How it was run: as §1

[4] = compound: NC(=O)Nc1cc(-c2cccc(F)c2)sc1C(=O)N[C@H]1CCCNC1
How it was run: as §1

[5] = compound: NC(=O)c1cnc(N[C@@H]2CCCC[C@@H]2N)nc1Nc1cccc(-n2nccn2)c1
How it was run: as §1

[6] = compound: NC1(c2ccc(-c3nc4ccn5c(=O)[nH]nc5c4cc3-c3ccccc3)cc2)CCC1
How it was run: as §1

Measured: log2 fold change

EXOC2 (UniProt Q96KP1)
inactive: nilotinib 0.009 | [1] 0.018 | dasatinib -0.041 | [2] -0.009 | [3] 0.022 | quisinostat -0.088 | tipifarnib -0.022 | [4] 0.062 | [5] -0.003 | [6] -0.029

GART (UniProt P22102)
Sequence of UniProt P22102 (P22102 whole entry, looked up): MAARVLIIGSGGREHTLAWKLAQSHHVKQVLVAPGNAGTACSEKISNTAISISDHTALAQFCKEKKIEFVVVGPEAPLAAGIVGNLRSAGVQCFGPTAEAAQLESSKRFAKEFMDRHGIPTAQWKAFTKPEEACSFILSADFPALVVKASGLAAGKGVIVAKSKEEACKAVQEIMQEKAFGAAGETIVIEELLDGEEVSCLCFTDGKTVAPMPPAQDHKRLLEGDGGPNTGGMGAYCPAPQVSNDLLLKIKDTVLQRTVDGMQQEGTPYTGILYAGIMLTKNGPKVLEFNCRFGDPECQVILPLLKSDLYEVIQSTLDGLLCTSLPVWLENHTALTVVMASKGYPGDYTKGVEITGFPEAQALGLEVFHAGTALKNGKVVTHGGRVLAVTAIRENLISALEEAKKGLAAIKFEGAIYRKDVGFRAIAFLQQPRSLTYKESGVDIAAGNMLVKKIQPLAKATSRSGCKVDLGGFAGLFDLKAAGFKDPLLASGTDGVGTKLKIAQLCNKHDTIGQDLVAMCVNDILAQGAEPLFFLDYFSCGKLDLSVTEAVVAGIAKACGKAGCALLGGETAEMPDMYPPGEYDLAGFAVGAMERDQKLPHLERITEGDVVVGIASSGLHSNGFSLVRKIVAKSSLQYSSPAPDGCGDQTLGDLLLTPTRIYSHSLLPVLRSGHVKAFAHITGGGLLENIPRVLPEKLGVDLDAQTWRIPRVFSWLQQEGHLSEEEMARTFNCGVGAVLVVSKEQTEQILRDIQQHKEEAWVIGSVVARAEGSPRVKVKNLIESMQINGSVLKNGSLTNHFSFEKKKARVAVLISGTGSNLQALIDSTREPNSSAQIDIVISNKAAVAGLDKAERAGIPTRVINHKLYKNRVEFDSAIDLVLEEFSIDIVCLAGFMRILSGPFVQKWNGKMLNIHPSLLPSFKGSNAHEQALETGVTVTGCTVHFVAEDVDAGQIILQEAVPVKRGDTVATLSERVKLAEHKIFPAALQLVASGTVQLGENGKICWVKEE
inactive: nilotinib -0.006 | [1] -0.024 | dasatinib -0.022 | [2] -0.011 | [3] 0.01 | quisinostat 0.025 | tipifarnib 0.011 | [4] 0.015 | [5] 0.007 | [6] 0.006

GBF1 (UniProt Q92538)
Sequence of UniProt Q92538 (Q92538 whole entry, looked up): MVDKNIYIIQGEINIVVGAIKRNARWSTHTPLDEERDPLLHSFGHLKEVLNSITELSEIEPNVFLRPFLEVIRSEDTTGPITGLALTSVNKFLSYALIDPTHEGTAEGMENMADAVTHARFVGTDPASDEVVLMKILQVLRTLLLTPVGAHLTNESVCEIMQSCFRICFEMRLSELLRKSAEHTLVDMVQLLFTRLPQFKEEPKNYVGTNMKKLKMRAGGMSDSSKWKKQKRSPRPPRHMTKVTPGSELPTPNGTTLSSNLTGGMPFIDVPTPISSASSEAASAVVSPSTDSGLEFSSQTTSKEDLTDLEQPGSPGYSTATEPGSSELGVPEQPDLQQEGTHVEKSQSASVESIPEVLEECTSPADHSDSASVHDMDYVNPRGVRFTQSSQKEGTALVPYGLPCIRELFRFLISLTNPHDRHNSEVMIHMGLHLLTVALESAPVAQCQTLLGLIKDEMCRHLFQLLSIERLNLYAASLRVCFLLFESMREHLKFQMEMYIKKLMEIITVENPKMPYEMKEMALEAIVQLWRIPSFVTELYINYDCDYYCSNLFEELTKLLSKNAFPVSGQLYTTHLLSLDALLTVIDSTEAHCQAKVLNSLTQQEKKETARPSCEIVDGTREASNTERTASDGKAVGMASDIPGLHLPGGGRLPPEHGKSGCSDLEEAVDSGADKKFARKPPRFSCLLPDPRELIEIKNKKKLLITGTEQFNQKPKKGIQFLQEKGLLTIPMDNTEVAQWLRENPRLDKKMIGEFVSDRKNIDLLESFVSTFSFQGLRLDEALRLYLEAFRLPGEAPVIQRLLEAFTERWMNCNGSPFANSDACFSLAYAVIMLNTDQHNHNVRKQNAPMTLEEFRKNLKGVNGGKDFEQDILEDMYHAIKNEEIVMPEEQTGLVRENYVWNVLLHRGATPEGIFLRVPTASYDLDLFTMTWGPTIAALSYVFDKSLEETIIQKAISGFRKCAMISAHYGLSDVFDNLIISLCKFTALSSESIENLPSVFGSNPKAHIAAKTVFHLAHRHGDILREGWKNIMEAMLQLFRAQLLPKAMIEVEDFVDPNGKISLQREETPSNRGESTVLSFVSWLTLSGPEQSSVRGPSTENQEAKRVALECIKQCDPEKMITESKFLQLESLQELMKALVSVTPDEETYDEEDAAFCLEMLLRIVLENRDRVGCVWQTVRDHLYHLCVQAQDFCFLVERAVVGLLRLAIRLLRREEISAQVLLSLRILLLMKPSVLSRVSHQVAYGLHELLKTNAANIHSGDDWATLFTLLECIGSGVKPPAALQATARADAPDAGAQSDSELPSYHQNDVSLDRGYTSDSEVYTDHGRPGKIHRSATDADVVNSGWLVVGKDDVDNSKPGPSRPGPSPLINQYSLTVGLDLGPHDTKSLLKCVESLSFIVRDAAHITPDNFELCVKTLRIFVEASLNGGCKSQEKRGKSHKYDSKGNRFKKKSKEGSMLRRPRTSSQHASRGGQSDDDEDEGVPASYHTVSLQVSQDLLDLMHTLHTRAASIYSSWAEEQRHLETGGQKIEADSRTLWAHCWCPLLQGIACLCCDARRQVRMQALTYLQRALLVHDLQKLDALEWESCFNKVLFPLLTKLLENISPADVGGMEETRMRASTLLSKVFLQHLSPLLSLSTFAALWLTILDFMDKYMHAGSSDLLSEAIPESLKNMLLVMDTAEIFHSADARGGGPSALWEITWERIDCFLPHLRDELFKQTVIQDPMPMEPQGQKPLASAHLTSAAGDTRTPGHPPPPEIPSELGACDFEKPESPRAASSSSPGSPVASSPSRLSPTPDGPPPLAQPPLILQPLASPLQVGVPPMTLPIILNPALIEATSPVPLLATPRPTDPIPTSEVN
inactive: nilotinib -0.021 | [1] 0.02 | dasatinib -0.088 | [2] 0.027 | [3] 0.021 | quisinostat -0.04 | tipifarnib -0.003 | [4] 0.054 | [5] 0.018 | [6] -0.034

GAPDH (UniProt P04406)
Sequence of UniProt P04406 (P04406 whole entry, looked up): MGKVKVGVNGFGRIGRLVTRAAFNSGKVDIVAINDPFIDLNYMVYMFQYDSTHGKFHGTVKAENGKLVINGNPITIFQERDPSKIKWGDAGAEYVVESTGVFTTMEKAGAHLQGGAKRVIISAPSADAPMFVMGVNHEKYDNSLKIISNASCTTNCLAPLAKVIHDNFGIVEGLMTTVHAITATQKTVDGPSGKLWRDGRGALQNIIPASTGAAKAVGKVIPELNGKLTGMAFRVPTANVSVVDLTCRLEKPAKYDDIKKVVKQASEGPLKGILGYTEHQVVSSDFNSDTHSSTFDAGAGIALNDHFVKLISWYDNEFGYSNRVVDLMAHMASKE
inactive: nilotinib 0.045 | [1] -0.026 | dasatinib -0.001 | [2] -0.023 | [3] 0 | quisinostat 0.114 | tipifarnib 0.042 | [4] 0 | [5] -0.019 | [6] 0.018

ERBIN isoform 8 (UniProt Q96RT1)
inactive: nilotinib 0.012 | [1] -0.027 | dasatinib 0.051 | [2] -0.015 | [3] 0.018 | quisinostat -0.029 | tipifarnib -0.005 | [4] 0.018 | [5] 0 | [6] 0.001

FADS1, A0A0A0MR51
inactive: nilotinib 0.065 | [1] -0.078 | dasatinib 0.04 | [2] 0.02 | [3] 0.079 | quisinostat 0.004 | tipifarnib 0.069 | [4] 0.008 | [5] -0.114 | [6] 0.022

GAPVD1 isoform 6 (UniProt Q14C86)
inactive: nilotinib 0.006 | [1] 0.005 | dasatinib -0.05 | [2] -0.005 | [3] 0.044 | quisinostat -0.029 | tipifarnib -0.02 | [4] 0.032 | [5] 0.013 | [6] 0.026

FREM2 (UniProt Q5SZK8)
inactive: nilotinib -0.108 | [1] 0.041 | dasatinib -0.071 | [2] -0.113 | [3] -0.014 | quisinostat -0.223 | tipifarnib -0.168 | [4] 0.048 | [5] 0.059 | [6] 0.04

EPB41, A0A2R8Y6D0
inactive: nilotinib -0.033 | [1] 0.312 | dasatinib 0.091 | [2] -0.044 | [3] -0.021 | quisinostat -0.017 | tipifarnib -0.055 | [4] 0.043 | [5] -0.042 | [6] -0.054

EXOC6 (UniProt Q8TAG9)
inactive: nilotinib -0.002 | [1] 0.01 | dasatinib -0.063 | [2] 0.022 | [3] 0.064 | quisinostat -0.023 | tipifarnib -0.044 | [4] 0.068 | [5] 0.024 | [6] -0.064

EFCAB14 (UniProt O75071)
inactive: nilotinib -0.16 | [1] 0.016 | dasatinib 0.049 | [2] 0.001 | [3] -0.005 | quisinostat -0.001 | tipifarnib 0.013 | [4] 0.053 | [5] -0.005 | [6] 0.013

EIF1 (UniProt P41567)
inactive: nilotinib 0.126 | [1] 0.084 | dasatinib 0.001 | [2] 0.142 | [3] -0.03 | quisinostat 0.133 | tipifarnib 0 | [4] -0.018 | [5] -0.076 | [6] -0.032

EXOC1 (UniProt Q9NV70)
inactive: nilotinib -0.005 | [1] 0.013 | dasatinib -0.067 | [2] 0.013 | [3] 0.097 | quisinostat 0.024 | tipifarnib 0.005 | [4] 0.024 | [5] 0.012 | [6] -0.032

FKBP8 isoform 2 (UniProt Q14318)
Sequence of UniProt Q14318 (Q14318 whole entry, looked up): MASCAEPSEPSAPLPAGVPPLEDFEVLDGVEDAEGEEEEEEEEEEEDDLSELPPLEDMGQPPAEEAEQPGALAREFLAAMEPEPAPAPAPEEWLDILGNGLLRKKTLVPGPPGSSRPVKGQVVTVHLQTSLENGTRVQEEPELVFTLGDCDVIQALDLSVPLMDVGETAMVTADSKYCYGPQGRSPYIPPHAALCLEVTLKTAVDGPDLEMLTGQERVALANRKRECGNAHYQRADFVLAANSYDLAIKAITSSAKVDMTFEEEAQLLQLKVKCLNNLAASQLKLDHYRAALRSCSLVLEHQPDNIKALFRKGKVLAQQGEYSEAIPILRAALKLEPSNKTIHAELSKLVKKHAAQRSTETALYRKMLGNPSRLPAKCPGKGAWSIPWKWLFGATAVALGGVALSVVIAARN
inactive: nilotinib -0.019 | [1] -0.055 | dasatinib -0.056 | [2] 0.014 | [3] 0.011 | quisinostat -0.21 | tipifarnib -0.005 | [4] 0.067 | [5] 0.02 | [6] 0.005

EDC4 (UniProt Q6P2E9)
Sequence of UniProt Q6P2E9 (Q6P2E9 whole entry, looked up): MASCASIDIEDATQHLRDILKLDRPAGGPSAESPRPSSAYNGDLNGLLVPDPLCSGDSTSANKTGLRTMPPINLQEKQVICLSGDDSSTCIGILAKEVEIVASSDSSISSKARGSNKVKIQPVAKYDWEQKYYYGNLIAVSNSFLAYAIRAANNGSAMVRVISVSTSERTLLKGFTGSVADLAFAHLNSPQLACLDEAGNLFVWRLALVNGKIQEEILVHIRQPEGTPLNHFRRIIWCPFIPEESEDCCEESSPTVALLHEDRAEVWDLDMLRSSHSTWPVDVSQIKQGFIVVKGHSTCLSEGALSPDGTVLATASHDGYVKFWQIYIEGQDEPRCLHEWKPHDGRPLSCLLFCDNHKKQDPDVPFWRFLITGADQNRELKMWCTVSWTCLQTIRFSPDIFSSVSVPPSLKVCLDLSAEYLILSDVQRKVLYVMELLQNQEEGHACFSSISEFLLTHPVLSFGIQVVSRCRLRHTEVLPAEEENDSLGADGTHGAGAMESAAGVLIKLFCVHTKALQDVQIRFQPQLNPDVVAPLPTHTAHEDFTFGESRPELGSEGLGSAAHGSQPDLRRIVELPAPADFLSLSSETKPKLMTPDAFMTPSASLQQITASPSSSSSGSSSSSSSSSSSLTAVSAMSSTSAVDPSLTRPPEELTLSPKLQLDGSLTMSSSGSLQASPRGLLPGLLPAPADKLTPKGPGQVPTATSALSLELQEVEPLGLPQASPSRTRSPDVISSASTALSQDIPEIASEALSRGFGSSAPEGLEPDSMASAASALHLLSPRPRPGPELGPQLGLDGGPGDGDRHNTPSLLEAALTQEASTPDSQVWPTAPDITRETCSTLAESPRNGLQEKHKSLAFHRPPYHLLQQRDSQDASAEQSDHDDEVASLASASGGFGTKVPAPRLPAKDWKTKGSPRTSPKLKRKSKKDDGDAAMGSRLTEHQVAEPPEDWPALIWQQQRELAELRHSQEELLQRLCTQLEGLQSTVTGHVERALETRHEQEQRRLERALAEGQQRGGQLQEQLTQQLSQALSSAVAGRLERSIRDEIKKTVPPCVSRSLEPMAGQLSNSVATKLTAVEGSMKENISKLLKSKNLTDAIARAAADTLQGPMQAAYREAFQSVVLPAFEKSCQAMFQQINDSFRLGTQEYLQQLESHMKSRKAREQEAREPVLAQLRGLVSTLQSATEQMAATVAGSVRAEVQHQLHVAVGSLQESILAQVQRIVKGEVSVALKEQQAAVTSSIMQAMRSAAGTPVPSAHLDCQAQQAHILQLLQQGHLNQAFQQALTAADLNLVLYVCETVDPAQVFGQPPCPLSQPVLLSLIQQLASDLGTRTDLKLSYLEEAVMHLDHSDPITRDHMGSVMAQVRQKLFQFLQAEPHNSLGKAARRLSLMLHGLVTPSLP
inactive: nilotinib 0 | [1] 0.007 | dasatinib -0.058 | [2] 0.007 | [3] -0.002 | quisinostat -0.071 | tipifarnib -0.001 | [4] 0.01 | [5] 0.027 | [6] 0.011
